What all share (set-up): scale not given: direction of the effect not stated beside the values
Test [1] concerns the target Protein translocase subunit SecA (Escherichia coli (strain K12)) (UniProt P10408). Kind of test: Assay to Identify E. coli SecA ATPase Inhibitors. Type of test: functional. The following applies: 30 µM.
In test [2] the target is T1, Ubiquitin-activating enzyme e1, putative (Leishmania donovani (strain BPK282A1)) (UniProt E9BSI1).
T1 sequence (whole entry): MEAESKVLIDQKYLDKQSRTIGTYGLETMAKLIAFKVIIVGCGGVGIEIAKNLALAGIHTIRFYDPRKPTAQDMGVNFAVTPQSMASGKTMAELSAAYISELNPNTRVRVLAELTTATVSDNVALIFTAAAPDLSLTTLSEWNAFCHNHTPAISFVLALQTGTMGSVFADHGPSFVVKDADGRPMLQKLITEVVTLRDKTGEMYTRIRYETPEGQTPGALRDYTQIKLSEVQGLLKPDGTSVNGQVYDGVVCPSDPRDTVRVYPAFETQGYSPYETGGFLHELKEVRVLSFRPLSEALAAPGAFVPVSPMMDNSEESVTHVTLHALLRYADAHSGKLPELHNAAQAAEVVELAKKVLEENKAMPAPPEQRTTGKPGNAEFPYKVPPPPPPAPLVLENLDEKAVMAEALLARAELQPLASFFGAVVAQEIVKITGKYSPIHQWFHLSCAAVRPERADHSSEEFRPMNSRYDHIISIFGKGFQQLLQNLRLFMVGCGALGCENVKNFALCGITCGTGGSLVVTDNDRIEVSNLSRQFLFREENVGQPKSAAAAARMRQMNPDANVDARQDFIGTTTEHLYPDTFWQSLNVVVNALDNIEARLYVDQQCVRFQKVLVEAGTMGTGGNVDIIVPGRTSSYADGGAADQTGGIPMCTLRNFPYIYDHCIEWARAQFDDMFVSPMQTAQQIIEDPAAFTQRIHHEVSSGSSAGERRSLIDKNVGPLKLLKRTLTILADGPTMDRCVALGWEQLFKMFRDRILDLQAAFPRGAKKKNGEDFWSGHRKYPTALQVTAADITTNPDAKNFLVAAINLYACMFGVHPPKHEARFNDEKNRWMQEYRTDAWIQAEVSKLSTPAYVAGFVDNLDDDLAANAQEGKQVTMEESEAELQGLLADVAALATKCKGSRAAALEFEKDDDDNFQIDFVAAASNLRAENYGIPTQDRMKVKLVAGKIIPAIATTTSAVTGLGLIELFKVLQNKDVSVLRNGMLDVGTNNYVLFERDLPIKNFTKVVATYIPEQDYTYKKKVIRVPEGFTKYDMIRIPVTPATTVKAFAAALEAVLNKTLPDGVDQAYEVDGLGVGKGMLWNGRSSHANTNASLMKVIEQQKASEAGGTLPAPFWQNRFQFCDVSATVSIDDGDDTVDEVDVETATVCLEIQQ
Kind of test: Leishmania donovani Ubiquitin Activating Enzyme (LdE1). In kind it is functional. The following applies: 30 µM.

Test [3] deals with AMP-activated protein kinase, AMPK (Homo sapiens) (UniProt P54646+O43741+P54619+Q9UGJ0+Q9Y478+Q13131+Q9UGI9). In words: AMP-dependent Kinase enzyme assay. An in vitro enzyme assay that detects ADP turnover that is directly proportional to AMPK activity. This uses naive AMPK that is activated during the assay with MK-8722. The following applies: 30 µM. In kind it is functional.

The target of test [4] is Sialic acid-binding Ig-like lectin 9 (Homo sapiens) (UniProt Q9Y336). Kind of test: Hs-Siglec9 ALPHAscreen SOP 20170721. The following applies: 10 µM.
A further test has as its system Trypanosoma cruzi. Kind of test: Trypanosoma cruzi phosphomannomutase and mannose-1-phosphate guanylyltransferase assay. Type of test: functional. The following applies: 10 µM.
Test [5] has as its target T2, Arginase-2, mitochondrial (Homo sapiens) (UniProt P78540).
T2 sequence (whole entry): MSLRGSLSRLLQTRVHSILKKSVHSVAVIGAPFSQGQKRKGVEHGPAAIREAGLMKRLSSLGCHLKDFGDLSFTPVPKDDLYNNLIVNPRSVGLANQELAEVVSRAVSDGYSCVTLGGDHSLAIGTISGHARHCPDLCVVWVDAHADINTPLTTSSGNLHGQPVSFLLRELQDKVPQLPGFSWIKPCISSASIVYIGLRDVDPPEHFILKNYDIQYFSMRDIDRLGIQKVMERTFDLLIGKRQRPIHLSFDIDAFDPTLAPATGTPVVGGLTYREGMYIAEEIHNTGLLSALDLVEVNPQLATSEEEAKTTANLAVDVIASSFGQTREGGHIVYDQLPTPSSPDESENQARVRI
In words: in vitro enzyme assay to detect the production of urea directly proportional to the activity of Arginase II. Note: in the data most compounds retested in dose-response had high values. To be noted: 33.3 µM. In kind it is functional.

The target in test [6] is T3, Proteasome subunit beta (Trypanosoma cruzi) (UniProt O96673).
T3 sequence (whole entry): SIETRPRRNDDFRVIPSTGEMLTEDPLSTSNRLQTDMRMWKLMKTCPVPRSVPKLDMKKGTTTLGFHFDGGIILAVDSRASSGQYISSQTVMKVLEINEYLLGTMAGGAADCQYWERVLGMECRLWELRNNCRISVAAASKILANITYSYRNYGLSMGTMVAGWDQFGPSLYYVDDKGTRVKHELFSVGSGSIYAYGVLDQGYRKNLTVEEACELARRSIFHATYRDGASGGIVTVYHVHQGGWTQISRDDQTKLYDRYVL
In words: Trypanosoma cruzi proteasome chymotrypsin-like activity (TcProtChymo) assay. Note: in the data most compounds retested in dose-response had high values. In kind it is functional. To be noted: 9.37 µM.

A further test is filed under the species Homo sapiens. Kind of test: To identify inhibition of the IFN signalling (Jak-Stat) pathway via expression of an eGFP reporter gene under the control of an IFN-stimulated response element (ISRE) containing MxA promoter. In kind it is functional. To be noted: 30 µM.
Test [7] has as its target T4, Tyrosyl-tRNA synthetase, putative (Trypanosoma cruzi (strain CL Brener)) (UniProt Q4DSP6).
T4 sequence (whole entry): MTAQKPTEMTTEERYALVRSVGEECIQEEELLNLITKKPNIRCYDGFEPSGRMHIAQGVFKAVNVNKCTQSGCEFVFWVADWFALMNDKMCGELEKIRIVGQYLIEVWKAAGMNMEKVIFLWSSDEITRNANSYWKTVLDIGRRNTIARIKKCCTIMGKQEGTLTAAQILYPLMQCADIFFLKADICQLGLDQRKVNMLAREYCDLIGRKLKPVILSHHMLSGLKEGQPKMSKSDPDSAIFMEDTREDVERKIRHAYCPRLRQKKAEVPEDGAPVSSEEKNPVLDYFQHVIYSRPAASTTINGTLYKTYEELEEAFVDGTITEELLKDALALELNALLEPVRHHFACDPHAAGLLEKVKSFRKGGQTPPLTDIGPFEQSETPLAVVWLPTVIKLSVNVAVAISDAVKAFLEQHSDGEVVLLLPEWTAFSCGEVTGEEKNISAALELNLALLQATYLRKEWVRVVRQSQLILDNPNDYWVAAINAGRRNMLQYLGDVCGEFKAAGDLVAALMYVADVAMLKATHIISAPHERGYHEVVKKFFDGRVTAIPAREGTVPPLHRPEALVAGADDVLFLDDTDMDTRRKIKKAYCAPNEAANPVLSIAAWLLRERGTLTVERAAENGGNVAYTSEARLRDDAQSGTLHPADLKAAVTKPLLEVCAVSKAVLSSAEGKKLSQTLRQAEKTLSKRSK
Kind of test: Trypanosoma cruzi tyrosyl tRNA synthetase (TcYRS) _High Tyrosine SOP. Note: in the data most compounds retested in dose-response had high values. In kind it is functional. The following applies: 30 µM.

Test [8] addresses T4, Tyrosyl-tRNA synthetase, putative (Trypanosoma cruzi (strain CL Brener)). In words: Trypanosoma cruzi tyrosyl tRNA synthetase (TcYRS) SOP. Type of test: functional. The following applies: 30 µM.
Test [9] has as its target Chromo domain-containing protein 1 (Saccharomyces cerevisiae (strain ATCC 204508 / S288c) (Baker's yeast)) (UniProt P32657). Kind of test: ScCHD-1 Enzyme Inhibition Assay. Note: in the data most compounds retested in dose-response had high values. Type of test: functional. The following applies: 30 µM.

SMILES strings stand for the structures. For some of these results: Measured potencies and affinities stand elsewhere.

Chain of Protein translocase subunit SecA (Escherichia coli (strain K12)) (P10408 whole entry): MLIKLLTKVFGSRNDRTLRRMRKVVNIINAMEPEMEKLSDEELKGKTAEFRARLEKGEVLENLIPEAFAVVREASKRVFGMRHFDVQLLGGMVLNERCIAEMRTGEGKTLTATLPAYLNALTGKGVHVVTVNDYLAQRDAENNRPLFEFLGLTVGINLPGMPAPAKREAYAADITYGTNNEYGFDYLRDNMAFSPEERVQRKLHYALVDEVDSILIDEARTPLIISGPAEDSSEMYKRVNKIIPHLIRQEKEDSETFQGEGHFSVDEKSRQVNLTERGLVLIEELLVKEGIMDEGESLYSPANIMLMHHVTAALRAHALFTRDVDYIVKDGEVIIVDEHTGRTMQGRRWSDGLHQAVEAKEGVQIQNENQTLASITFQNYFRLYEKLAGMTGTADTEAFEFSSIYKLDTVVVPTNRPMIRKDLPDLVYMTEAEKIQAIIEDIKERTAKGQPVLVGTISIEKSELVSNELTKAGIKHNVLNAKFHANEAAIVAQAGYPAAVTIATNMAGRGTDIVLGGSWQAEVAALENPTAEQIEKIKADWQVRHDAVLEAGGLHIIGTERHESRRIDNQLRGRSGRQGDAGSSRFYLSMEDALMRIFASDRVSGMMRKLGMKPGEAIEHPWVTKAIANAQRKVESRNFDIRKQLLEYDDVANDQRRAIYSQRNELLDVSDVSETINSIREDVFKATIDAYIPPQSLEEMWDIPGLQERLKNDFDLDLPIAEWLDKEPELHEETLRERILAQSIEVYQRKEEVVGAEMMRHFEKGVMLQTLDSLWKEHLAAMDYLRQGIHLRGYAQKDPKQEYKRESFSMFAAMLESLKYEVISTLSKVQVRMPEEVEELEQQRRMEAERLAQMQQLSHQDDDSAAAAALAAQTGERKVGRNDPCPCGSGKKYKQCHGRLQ
Chain of Chromo domain-containing protein 1 (Saccharomyces cerevisiae (strain ATCC 204508 / S288c) (Baker's yeast)) (P32657 whole entry, the tested form may be a part): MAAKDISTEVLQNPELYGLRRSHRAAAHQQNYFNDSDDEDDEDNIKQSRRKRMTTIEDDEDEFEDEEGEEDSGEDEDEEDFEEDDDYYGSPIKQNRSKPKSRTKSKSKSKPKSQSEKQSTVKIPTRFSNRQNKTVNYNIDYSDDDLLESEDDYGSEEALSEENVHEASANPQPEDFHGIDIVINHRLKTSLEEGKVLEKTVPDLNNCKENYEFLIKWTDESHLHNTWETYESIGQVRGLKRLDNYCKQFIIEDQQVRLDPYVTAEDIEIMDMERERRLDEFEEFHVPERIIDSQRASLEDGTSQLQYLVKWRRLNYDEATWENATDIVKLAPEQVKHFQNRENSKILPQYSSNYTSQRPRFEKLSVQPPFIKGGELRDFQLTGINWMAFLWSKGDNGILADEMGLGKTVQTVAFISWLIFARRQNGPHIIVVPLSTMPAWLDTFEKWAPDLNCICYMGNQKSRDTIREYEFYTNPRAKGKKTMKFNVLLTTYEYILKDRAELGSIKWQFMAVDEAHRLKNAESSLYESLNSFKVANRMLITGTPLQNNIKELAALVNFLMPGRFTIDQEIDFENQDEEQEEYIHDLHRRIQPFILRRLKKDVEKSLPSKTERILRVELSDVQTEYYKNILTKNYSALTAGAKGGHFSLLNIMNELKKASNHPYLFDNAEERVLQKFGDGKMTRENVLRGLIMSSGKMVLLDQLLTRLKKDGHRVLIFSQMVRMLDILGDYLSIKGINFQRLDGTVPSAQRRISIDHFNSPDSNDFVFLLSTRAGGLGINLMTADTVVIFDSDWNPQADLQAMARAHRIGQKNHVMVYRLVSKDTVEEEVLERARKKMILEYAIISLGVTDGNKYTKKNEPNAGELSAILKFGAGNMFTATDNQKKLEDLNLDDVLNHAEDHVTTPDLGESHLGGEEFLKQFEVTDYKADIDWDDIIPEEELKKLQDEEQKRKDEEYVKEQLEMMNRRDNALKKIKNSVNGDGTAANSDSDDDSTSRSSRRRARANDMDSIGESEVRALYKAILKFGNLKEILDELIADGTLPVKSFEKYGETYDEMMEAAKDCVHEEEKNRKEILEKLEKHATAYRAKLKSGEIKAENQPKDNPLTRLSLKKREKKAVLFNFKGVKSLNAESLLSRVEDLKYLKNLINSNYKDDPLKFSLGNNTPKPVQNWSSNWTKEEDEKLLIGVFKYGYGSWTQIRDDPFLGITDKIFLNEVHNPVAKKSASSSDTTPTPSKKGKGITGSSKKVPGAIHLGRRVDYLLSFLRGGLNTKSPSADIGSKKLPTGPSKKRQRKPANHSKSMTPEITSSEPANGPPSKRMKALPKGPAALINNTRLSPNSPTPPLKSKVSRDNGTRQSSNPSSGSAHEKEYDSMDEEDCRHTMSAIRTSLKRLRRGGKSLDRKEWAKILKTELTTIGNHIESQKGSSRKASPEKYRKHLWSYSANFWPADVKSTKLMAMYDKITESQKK
Chain of Sialic acid-binding Ig-like lectin 9 (Homo sapiens) (Q9Y336 whole entry): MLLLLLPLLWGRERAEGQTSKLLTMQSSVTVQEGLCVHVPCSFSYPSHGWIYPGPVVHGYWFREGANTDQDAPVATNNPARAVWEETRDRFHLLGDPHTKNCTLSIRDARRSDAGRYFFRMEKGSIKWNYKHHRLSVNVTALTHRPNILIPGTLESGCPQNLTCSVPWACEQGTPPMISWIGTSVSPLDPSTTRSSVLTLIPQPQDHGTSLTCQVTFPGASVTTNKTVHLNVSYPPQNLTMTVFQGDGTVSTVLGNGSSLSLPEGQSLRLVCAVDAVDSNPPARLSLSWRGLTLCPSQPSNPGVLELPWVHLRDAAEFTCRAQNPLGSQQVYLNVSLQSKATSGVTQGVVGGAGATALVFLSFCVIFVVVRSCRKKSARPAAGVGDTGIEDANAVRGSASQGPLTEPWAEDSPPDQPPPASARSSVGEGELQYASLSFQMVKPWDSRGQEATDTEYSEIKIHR

As to `O=S(=O)(c1cccs1)N1CCCn2nnc(CN3CCCCC3)c2C1`, the Percent Effect in [1] is -2.04%; in test [2], 2.67%; in [3] it was -7.89%; in test [4] it was 2%; in the test on Trypanosoma cruzi, 2.7%; in test [5], -43.5%. In addition, the Percent Effect in test [6] was -0.513%; in the test filed under Homo sapiens, -33.6%; in test [7], -1.04%; in [8], 2.5%; in test [9], -4.44%.

As to `O=C(Cc1ccc2c(c1)CCCC2)NCCc1ccccn1`, the Percent Effect in test [1] was -2.72%; in test [2] it was -7.89%; in test [3] it was -4.68%; in [4], -1.25%; in the test on Trypanosoma cruzi it was 0.0934%; in [5] it was 1.44%. For the same molecule, the Percent Effect is 16.2% in test [6]; 12.1% in the test listed under Homo sapiens; 7.39% in test [7]; 23.5% in [8]; -7.01% in [9].

With `Cc1ccoc1C(=O)NC1CCN(Cc2csc3c(F)cccc23)CC1`, the Percent Effect in test [1] is -4.82%; in [2], -1.27%; in test [3], -4.47%; in test [4], -1.87%; in the test with Trypanosoma cruzi, -0.308%; in test [5], -3.66%. For the same molecule, the Percent Effect in test [6] is 9.61%; in the test filed under Homo sapiens, 17.2%; in test [7] it was 6.25%; in [8], 10.1%; in [9], -13.8%.

On to `O=C(NC[C@]12COC[C@H]1CN(Cc1nccs1)C2)c1ccccc1`, for which the Percent Effect in [1] was -4.56%; in [2], 17.3%; in test [3] it was -62.1%; in test [4], 6.67%; in the test with Trypanosoma cruzi, 3.34%; in test [5], -6.87%. In addition, the Percent Effect in test [6] was 15.7%; in the test listed under Homo sapiens, 4.15%; in test [7] it was 2.12%; in [8] it was 7.69%; in [9] it was -9.52%.

Take `Cc1cc(C)cc(C2(C(=O)NC(C)Cn3ccnc3)CC2)c1` (stereo unspecified): the Percent Effect in test [1] was -2.27%; in test [2] it was 25.3%; in [3] it was -10.3%; in [4] it was 0.0554%; in the test with Trypanosoma cruzi, 3.31%; in test [5] it was -4.56%. For the same molecule, the Percent Effect in [6] was 14.3%; in the test listed under Homo sapiens, -5.91%; in test [7] it was 8.37%; in test [8], 24.1%; in test [9], -10.8%.

As to `O=C(NCCOCC(F)(F)F)c1ccc(-c2ccco2)[nH]c1=O`, the Percent Effect in test [1] was -1.86%; in test [2], 8.11%; in test [3], 3.08%; in [4], 3.06%; with Trypanosoma cruzi it was -6.13%; in test [5], -0.802%. The Percent Effect in [6] was 8.29%; in the test listed under Homo sapiens, 19.7%; in test [7], 6.4%; in test [8] it was 11.1%; in test [9], -6.31%.

With `COc1cc(C(=O)N2CCC(c3n[nH]c(C4CC4)n3)CC2)ccc1C`, the Percent Effect was -4.66% in [1]; -1.27% in test [2]; 6.11% in test [3]; -3.19% in [4]; -1.33% in the test on Trypanosoma cruzi; 2.37% in test [5]. For the same molecule, the Percent Effect in [6] was -0.686%; in the test filed under Homo sapiens it was 8.43%; in [7], 1.04%; in test [8] it was -2.53%; in test [9], -30.5%.

For the molecule `O=C(Cn1ccc2ccc(Br)cc21)NCc1ccc(C(=O)O)cc1`, the Percent Effect is -2.06% in [1]; -5.26% in test [2]; 4.18% in test [3]; -0.116% in test [4]; -7.69% in the test on Trypanosoma cruzi; -3.55% in test [5]. Also, the Percent Effect is 9.88% in test [6]; -5.25% in the test filed under Homo sapiens; -10.6% in test [7]; -13% in [8]; -4.34% in test [9].

In the case of `COC(=O)CNC(=O)CSCc1nc(O)c2cc(C(C)C)sc2n1`, the Percent Effect in [1] is 0.0478%; in test [2], -6.67%; in test [3], 10.7%; in test [4], 2.72%; in the test with Trypanosoma cruzi, -2.95%; in test [5], -9.68%. Moreover, the Percent Effect was 7.58% in [6]; -3.98% in the test filed under Homo sapiens; -3.17% in [7]; 5.13% in test [8]; -1.35% in test [9].

On to `Cc1csc2c(N3CCC(NCCCc4ccncc4)CC3)ncnc12`, for which the Percent Effect in [1] was -0.362%; in test [2], 2.6%; in test [3] it was 5.76%; in test [4] it was 17.7%; in the test on Trypanosoma cruzi, -1.08%; in test [5], -1.38%. Also, the Percent Effect in [6] was 6.49%; in the test listed under Homo sapiens, -3.09%; in [7], 7.53%; in test [8] it was 11.1%; in test [9] it was -2.5%.

For the molecule `O=C(Nc1nc2c(s1)CCC2)c1cccnc1N1CCOCC1`, the Percent Effect in test [1] was -0.311%; in [2], -2.63%; in test [3] it was 9.51%; in [4] it was -0.88%; with Trypanosoma cruzi, -4.19%; in test [5], 11.8%. For the same molecule, the Percent Effect in test [6] is 4.7%; in the test filed under Homo sapiens, 2.75%; in test [7], 0%; in test [8], -2.6%; in test [9], 1.45%.
